Over roughly 35,000 sequences, “fluorescence intensity (a.u.)” has its median near 10,000; the highest 2% begin near 52,000. This excerpt belongs to a sample that is enriched for the highest values.
The sequences below were run against T1, OsWOX13 (Oryza sativa, UniProt Q5QMM3 1-267) (assay: protein-binding microarray (RPBM); PBS, 2% BSA, 51.3 ng/ul salmon testes DNA, 50 uM zinc acetate, 200 nM TF, 25 C, 1 h; high values mean tight binding). Conditions: protein: recombinant; tags: N-terminal polyhistidine and DsRed monomer fusion (pET32a); label: CyDye5-dUTP incorporated in the synthesized complementary strand; 3' TTTTT single-stranded linker to array surface; dsDNA, one strand shown.
T1 sequence: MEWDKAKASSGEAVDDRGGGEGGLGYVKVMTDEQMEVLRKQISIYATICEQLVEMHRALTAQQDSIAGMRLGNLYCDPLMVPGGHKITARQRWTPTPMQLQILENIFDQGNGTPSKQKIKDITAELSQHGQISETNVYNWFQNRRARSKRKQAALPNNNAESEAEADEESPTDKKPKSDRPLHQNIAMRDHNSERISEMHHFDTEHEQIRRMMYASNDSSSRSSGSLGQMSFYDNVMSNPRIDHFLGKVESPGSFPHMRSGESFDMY
Outline: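 Transcription factors were each fused at the N-terminus to a polyhistidine tag plus DsRed and expressed in E. coli BL21-CodonPlus before Ni–NTA purification. Binding to a double-stranded custom Agilent array was carried out with 200 nM protein at 25 °C for 1 h in PBS, 2% BSA, salmon testes DNA and 50 µM zinc acetate. The binding signal is per-feature fluorescence intensity, in arbitrary units, on an Axon 4000B scanner.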

Sequence | binding signal
TTATATTAATTGATGGTCATTATTGTTGGAGATTATATTGCGGAGTCACCTAGTGCAG | 60800 fluorescence intensity (a.u.)
ATTTTGAAATTTTAATTTTAAAATTACATTTTGGGACAAACGGAGTCACCTAGTGCAG | 8130 fluorescence intensity (a.u.)
AGTTAACATGATTTATGATAATTTTAATGTAAATGGTATACGGAGTCACCTAGTGCAG | 16700 fluorescence intensity (a.u.)
TTAATTAGATGCTCATATAAATATGGTGAAACCTGCATGCCGGAGTCACCTAGTGCAG | 21500 fluorescence intensity (a.u.)
CCATTAAATGCACAATGACACAATTTGAGGATCAGTTTAGCGGAGTCACCTAGTGCAG | 3340 fluorescence intensity (a.u.)
ACTCAATCTTATTAACTTAAATTGAACTTGAACAAGAGAACGGAGTCACCTAGTGCAG | 22000 fluorescence intensity (a.u.)
CTACCTTTAATTAGCTTTGCCATAAACGACGTGGGAGTATCGGAGTCACCTAGTGCAG | 10300 fluorescence intensity (a.u.)
AAATTGTATTCCTAATTGGACTCTCTTTTCCTTTTCTAATCGGAGTCACCTAGTGCAG | 3430 fluorescence intensity (a.u.)
GTGCTTTAATCAGTAATTTTGCAATTGCTTTTGAATTTCACGGAGTCACCTAGTGCAG | 5640 fluorescence intensity (a.u.)
ATCTATAATTAGATTGATATGATTATCTTGTGTACAACAACGGAGTCACCTAGTGCAG | 37800 fluorescence intensity (a.u.)
ATATAAATTGACTATTAAATATATTGACTATATGTAAATTCGGAGTCACCTAGTGCAG | 25600 fluorescence intensity (a.u.)
AATGTGTTAACTAATCAACTCGTCTCCCATCTCCTGCAAGCGGAGTCACCTAGTGCAG | 5480 fluorescence intensity (a.u.)
TTTTATATTTTAATTAATTACATAATGTAAATATTTCTCACGGAGTCACCTAGTGCAG | 17100 fluorescence intensity (a.u.)
GATTAATGATTAATTAATAATATGTTAATGAGTTTTATCCCGGAGTCACCTAGTGCAG | 52500 fluorescence intensity (a.u.)
ATATAGTTGTGATTAATTAGTGAGTAGAGTGTGATACCTGCGGAGTCACCTAGTGCAG | 22100 fluorescence intensity (a.u.)
TATATTTATTATTTGCAGTTAATTATGTTACAAATAATAACGGAGTCACCTAGTGCAG | 4460 fluorescence intensity (a.u.)
ATTGCTGATTGAGCATGTAGACATTGCTAGTGGTAGTACGCGGAGTCACCTAGTGCAG | 58000 fluorescence intensity (a.u.)
CGTCCGTCATTGATTATGCCAGATCATAGCTGTACGTCGTCGGAGTCACCTAGTGCAG | 21300 fluorescence intensity (a.u.)
CAAAATCAATCAATCAATCCAGCCCTGCCCTCCTTTCGGTCGGAGTCACCTAGTGCAG | 57900 fluorescence intensity (a.u.)
GTTAATTTAATTGAAATTTAAATTTAAATCAATCTGCATTCGGAGTCACCTAGTGCAG | 57600 fluorescence intensity (a.u.)
AACTTGAAACAATTTGATTTTGACTAAAGTCAAAACGTCTCGGAGTCACCTAGTGCAG | 4710 fluorescence intensity (a.u.)
CAAACTAGATTTGTTGCTAAATTGAATTGTTATGTCATTACGGAGTCACCTAGTGCAG | 22800 fluorescence intensity (a.u.)
ATCATGGCAAATGATTGAAACTTTGAAGTAACGTTGGTGCCGGAGTCACCTAGTGCAG | 38800 fluorescence intensity (a.u.)
AGAAATATTCAATCAAGCTACTGCGCACATATATCTTTATCGGAGTCACCTAGTGCAG | 9630 fluorescence intensity (a.u.)

Sequence | binding signal
ATCAATAATTGAACATATTTTCATAATAAATTTGTCTTGGCGGAGTCACCTAGTGCAG | 42100 fluorescence intensity (a.u.)
TTAATCACTGGTAATTATAGATTTATAGGTGATTAATCACCGGAGTCACCTAGTGCAG | 17900 fluorescence intensity (a.u.)
ACAATTAATTTAATTAAATTGAGGTCAGCCATGCATGCAGCGGAGTCACCTAGTGCAG | 64800 fluorescence intensity (a.u.)
ATGGGTGATTAATCCTAGAATAATGTATCTAGACAGAATCCGGAGTCACCTAGTGCAG | 4120 fluorescence intensity (a.u.)
TCAGCTTATTGACTTATATGATTTATAAGCCAATGGATTTCGGAGTCACCTAGTGCAG | 11100 fluorescence intensity (a.u.)
AATAAATTGTATTAATAACAAATTAGTCTATTCTATTAAACGGAGTCACCTAGTGCAG | 24100 fluorescence intensity (a.u.)
ACTTATATTCTTTAACTTATGATTGGAGGTATATACTATACGGAGTCACCTAGTGCAG | 5760 fluorescence intensity (a.u.)
TATTAATTAATTAACCTTAATTAATAAACAGGCAAAAGAACGGAGTCACCTAGTGCAG | 40700 fluorescence intensity (a.u.)
TTGGACACTAATTATAAATATTAAATATAGACTATTAATACGGAGTCACCTAGTGCAG | 4640 fluorescence intensity (a.u.)
GATTTAATTTATTTTGGTAATGATTTGTGGATGATTTTGGCGGAGTCACCTAGTGCAG | 31600 fluorescence intensity (a.u.)
TTCTAATTAATCACGCGTTAATGGACCGCTCCGTTTTCCGCGGAGTCACCTAGTGCAG | 42300 fluorescence intensity (a.u.)
TAAATTATTTTCTATTTATAAATATGTCGTTTGCCTTATTCGGAGTCACCTAGTGCAG | 4180 fluorescence intensity (a.u.)
GGACGTATATATACATTGATTAATACCAAATCCTCAGCACCGGAGTCACCTAGTGCAG | 4520 fluorescence intensity (a.u.)
TCTTCTGATTGCTTTCACACAAGATCCAGCAAAATTAATTCGGAGTCACCTAGTGCAG | 16900 fluorescence intensity (a.u.)
GATCAAATTAATAGGTAACCCGCTGGTCAAACCTATGGGTCGGAGTCACCTAGTGCAG | 18000 fluorescence intensity (a.u.)
AACTAAAACACAGAAATTGATAGTCCAGCAAAACTAGCCCCGGAGTCACCTAGTGCAG | 5180 fluorescence intensity (a.u.)
TAAATTTATAGTCAATTGTAGCATGAGCTCTAATAAACTGCGGAGTCACCTAGTGCAG | 4880 fluorescence intensity (a.u.)
CCATTGATTATAATTAAAGACTGTTAGGCAATTGACACAACGGAGTCACCTAGTGCAG | 54000 fluorescence intensity (a.u.)
CTCCACTAATCTAAAATTTGTTTAATGGATCATTGCATCACGGAGTCACCTAGTGCAG | 16000 fluorescence intensity (a.u.)
CTAGATGATTGGCTATCATCACCTGTTCACAATCTTATGTCGGAGTCACCTAGTGCAG | 61900 fluorescence intensity (a.u.)
ATTATGTAAATTTTGACTAATGTTTAGTCGAAGTGCAAGTCGGAGTCACCTAGTGCAG | 8100 fluorescence intensity (a.u.)
TCTTCACATGAATGATGAAATTGCTAGTAGCATGTCTTCACGGAGTCACCTAGTGCAG | 3410 fluorescence intensity (a.u.)
CTGCACAGTTAATTAAAGGAAAACTGGCGAAAACCCGGCACGGAGTCACCTAGTGCAG | 8360 fluorescence intensity (a.u.)
